The source of these data is PubChem BioAssay (NCATS).

Results filed as inconclusive are left out. Entries that show only a call come without a potency. Active and inactive are the calls of the source. Calls come from the whole dose curve; as a rule, active = well fitted inhibition curve with a large enough effect; inconclusive = small, poorly fitted or top-dose-only effect; inactive = flat fitted curve, though single readings scatter.

This assay concerns the target Aldehyde dehydrogenase, mitochondrial (Homo sapiens) (UniProt P05091). Description: qHTS for Inhibitors of the Aldehyde Dehydrogenase Family (ALDH2) Primary screen (AID 2061308). Note: nearly all actives have a fitted effect of over 55% in size. The conditions noted are these: ALDH2 enzyme inhibition qHTS, 1536-well; series mostly up to 56 µM.
On to `Cc1ccnc(NC(=S)N2CCN(c3ccc(Br)cc3)CC2)c1`, for which the Potency entry is “inactive”.

As for `Cc1ccnc(NC(=S)N2CCc3cccc(C(F)(F)F)c3C2)c1`, the Potency entry is “inactive”. Take `Oc1c(CNc2ccccc2)cc(COCc2ccccc2)c2cccnc12`: the Potency entry was “inactive”.

Consider `CCCCN(C)C(=O)Cn1nc(-c2ccc(C(C)=O)cc2)ccc1=O`, for which the Potency entry was “inactive”. For the molecule `C/C(=C\c1ccccc1)C1Nc2cccc3cccc(c23)N1`, the Potency result was “inactive”. Consider `CN1CCc2ccc3c4c2[C@]1(C)Cc1cccc(c1-4)OCO3`, for which the Potency result is “inactive”.

In the case of `Cc1ccnc(NC(=S)N2CCN(c3cccc(C(F)(F)F)n3)CC2)c1`, the Potency entry was “inactive”. To `O=C(NC(c1ccco1)c1cc(Cl)c2cccnc2c1O)c1cccs1` (stereo not drawn) belongs “inactive”.

`O=C1c2ccccc2C(=O)N1c1cccc2cccnc12`: the Potency result is “inactive”. To `C=C1/C(=C/C=C2\CCC[C@]3(C)[C@@H]([C@H](C)/C=C/[C@@H](C)C(C)C)CC[C@@H]23)C[C@@H](O)C[C@@H]1O` belongs “inactive”.

On to `COc1ccc(C(=O)OC2C3C=COC(OC4OC(CO)C(O)C(O)C4O)C3C3(CO)OC23)cc1OC` (stereo not drawn), for which the Potency entry was “inactive”. Take `COc1ccc(O)c(-c2nc3ccccc3c(=O)n2Cc2ccccc2)c1`: the Potency result is “inactive”. To `OC/C=C/c1ccc(O[C@@H]2O[C@H](CO)[C@@H](O)[C@H](O)[C@H]2O)cc1` belongs “inactive”; to `Cn1c2cc(Br)sc2c2cnn(Cc3c(F)cccc3Cl)c(=O)c21`, “inactive”; to `COc1ccc(C(=O)NC(c2ccco2)c2cc(Cl)c3cccnc3c2O)cc1` (stereo not drawn), “inactive”. The result for `COc1ccc2nc(-c3cccc(NC(C)=O)c3)sc2c1` reads “inactive”; that for `NC(Cc1c[nH]c2ccc(O)cc12)C(=O)O` (stereo not drawn), “inactive”; that for `O=C(O)c1cccc(-c2noc(-c3cccc(F)c3)n2)c1`, “inactive”. Regarding `Cc1cnc(-c2ccccc2C(F)(F)F)nc1NCc1ccc(-c2cccnc2)cc1`, the Potency entry is “inactive”. In the case of `O=C(Nc1cncc(-c2ccncc2)c1)c1cccs1`, the Potency entry was “inactive”. Regarding `Cc1ccnc(NC(=S)N2CCCC(Nc3cccc(C(F)(F)F)c3)C2)c1` (stereo not drawn), the Potency entry is “inactive”. Take `N#Cc1ccc(-c2nc3ccccc3s2)cc1`: the Potency entry was “inactive”.

In the case of `Cc1ccc(Nc2c(F)cccc2Cl)c(CC(=O)O)c1`, the Potency entry was “inactive”.
